Reference: the supplement of paper PMC8253809
“And” between values parts separate entries of the source, which are not always exact repeats. Equal values may be shown once.

Assays:
Assay in all cases: growth inhibition (% activity, log2 RLU normalised to DMSO / staurosporine); higher = more growth inhibition
Details in all cases: 33 µM
[1] = tested on: DIPGX29 (H3.3 K27M diffuse intrinsic pontine glioma line)
Method in brief: (§1)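 In triplicate, pHGG cell lines and H9-derived neural stem cells were treated for 7 days at 37 °C, 5% CO2 with approved drugs at a single final concentration of about 33 μM, added by pin tool. CellTiter-Glo luminescence, after log2 transformation, was normalised on each plate to % activity between solvent and positive control wells. Growth inhibition is reported as the median across replicates.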

[2] = tested on: DIPGX37 (H3.3 K27M diffuse intrinsic pontine glioma line)
Method in brief: as §1

[3] = tested on: DIPGX7 (H3.3 K27M diffuse intrinsic pontine glioma line)
Method in brief: as §1

[4] = tested on: DIPGX9 (diffuse intrinsic pontine glioma line)
Method in brief: as §1

[5] = tested on: HGGX39 (paediatric high-grade glioma line)
Method in brief: as §1

[6] = tested on: HGGX6 (H3.3 G34R paediatric high-grade glioma line)
Method in brief: as §1

[7] = tested on: HNSC
Method in brief: as §1

[8] = tested on: SUDIPGIV (diffuse intrinsic pontine glioma line)
Method in brief: as §1

[9] = tested on: SUDIPGVI (diffuse intrinsic pontine glioma line)
Method in brief: as §1

[10] = tested on: SUDIPGXIII (diffuse intrinsic pontine glioma line)
Method in brief: as §1

SMILES | growth inhibition [1] | growth inhibition [2] | growth inhibition [3] | growth inhibition [4] | growth inhibition [5] | growth inhibition [6] | growth inhibition [7] | growth inhibition [8] | growth inhibition [9] | growth inhibition [10]
COc1ccc(OC)c(C(O)C(C)N)c1 (stereo not drawn) | 0.864% | 2.94% | -0.264% | 0.24% | 3.05% | 1.53% | 1.54% | 0.0544% | 3.12% | -0.103%
CC(=O)O[C@H]1C[C@@H]2CC[C@@H]3[C@H](CC[C@@]4(C)[C@H]3C[C@H]([N+]3(C)CCCCC3)[C@@H]4OC(C)=O)[C@@]2(C)C[C@@H]1[N+]1(C)CCCCC1 | -1.09% | 0.743% | -0.188% | 0.99% | -0.431% | 1.2% | -0.41% | -0.385% | 0.196% | –
Nc1nc(N)nc(NC2CC2)n1 | 0.786% | 3.68% | 1.03% | 0.525% | 0.614% | -0.225% | 1.21% | 1.07% | 2.19% | 0.454%
CC(=O)Nc1cc([As](=O)(O)O)ccc1O | -0.747% | 1.33% | -1.33% | -0.567% | 0.328% | 0.00658% | -0.382% | -1.04% | 0.903% | 1.03%
CC(C)c1c(CN(C)C(C)Cc2ccccc2)n(C)n(-c2ccccc2)c1=O (stereo not drawn) | 2.25% | 0.985% | 2.59% | -0.334% | -0.152% | -0.564% | 48.4% | 1.4% | -1.33% | 2.29%
COc1ccc(C(=O)N2CCCC2=O)cc1 | 0.75% | 0.424% | 2.24% | 0.251% | -0.804% | -0.258% | 0.808% | -2.06% | -5.15% | -1.15%
NCCc1c[nH]c2ccc(O)cc12 | -2.73% | 0.315% | -2.87% | -2.24% | -2.22% | -1.35% | -4.26% | 0.704% | -3.47% | 0.646%
O=C(O[C@H]1C[C@H]2CC[C@@H](C1)[N+]21CCCC1)C(O)(c1ccccc1)c1ccccc1 | -4.33% | -1.91% | -0.848% | -3.62% | -4.77% | -4.81% | 20.6% | -1.98% | -6.45% | -0.149%
Cc1cccc(Cc2c[nH]cn2)c1C | 1.63% | 3.84% | 4.17% | 3.18% | 5.48% | 2.59% | 4.93% | 6.05% | 6.15% | 0.33%
CN1[C@@H]2C[C@@H](OC(=O)[C@H](CO)c3ccccc3)C[C@H]1[C@@H]1O[C@@H]12 | -4.79% | -2% | -0.341% | -2.82% | -2.31% | -3.37% | 23.8% | -3.93% | -9.6% | 0.487%
CC(=O)OC12COC1CC(O)C1(C)C(=O)C(O)C3=C(C)C(O)CC(O)(C(OC(=O)c4ccccc4)C21)C3(C)C (stereo not drawn) | 7.46% | 3.33% | 4.76% | 9.41% | 14.7% | 6.8% | 11.9% | 21.5% | 1.87% | 3.01%
O=c1[nH]c2ccccc2n1CCCN1CCC(n2c(=O)[nH]c3cc(Cl)ccc32)CC1 | 1.24% | -0.863% | 0.225% | -0.635% | 3.76% | 1.12% | 1.78% | -1.4% | -2.62% | -2.52%
C[N+]1(C)CCCC(OC(=O)C(O)(c2ccccc2)c2ccccc2)C1 (stereo not drawn) | -0.577% | 0.259% | -0.262% | 0.527% | -0.329% | -1.01% | 20.4% | -0.578% | -2.44% | -1.44%
c1ccc2c(c1)sc1ccccc12 | -2.47% | -0.0217% | -2.61% | -1.01% | -2.68% | -1.23% | -4.08% | -1.98% | -1.87% | 1.54%
CCCCCCCCCCCCCCCC[n+]1ccccc1 | 59.1% | 58.4% | 62.7% | 52.2% | 59.6% | 35.8% | 76.6% | 55.8% | 62.8% | 72.8%
NCC(CC(=O)O)c1ccc(Cl)cc1 (stereo not drawn) | 1.57% | -2.95% | 2.49% | 1.01% | 0.323% | -0.203% | 33.3% | 2.9% | -4.01% | 0.136%
CCC1(c2cccc(O)c2)CCCCN(C)C1 (stereo not drawn) | 0.813% | 0.766% | -0.204% | 0.246% | -0.148% | -2.47% | 18.5% | -0.915% | -3.26% | -1.39%
CN(C)C(=O)Oc1ccc[n+](C)c1 | 0.471% | -1.26% | -0.161% | 0.978% | 0.907% | 0.761% | -1.64% | 0.973% | 1.15% | -0.0947%
CN(C)[C@@H]1C(=O)C(C(N)=O)=C(O)[C@@]2(O)C(=O)C3=C(O)c4c(O)cccc4[C@@](C)(O)[C@H]3[C@H](O)[C@@H]12 | 0.568% and -1.27% | 1.33% and -2.42% | 0.754% and -1.23% | 1.93% and -1.22% | 2.88% and -0.945% | 1.26% and -1.1% | 0.393% and 0.992% | 2.12% and -1.5% | -1.25% and -0.24% | 1.12% and 0.41%
C#C[C@]1(O)C=C[C@H]2[C@@H]3CCC4=CC(=O)CC[C@@H]4[C@H]3CC[C@@]21CC | 1.62% | 0.668% | 0.599% | 1.55% | 1.48% | 3.32% | 0.901% | 0.673% | 1.89% | 0.6%

SMILES | growth inhibition [1] | growth inhibition [2] | growth inhibition [3] | growth inhibition [4] | growth inhibition [5] | growth inhibition [6] | growth inhibition [7] | growth inhibition [8] | growth inhibition [9] | growth inhibition [10]
CN1c2ccccc2C(NCCCCCCC(=O)O)c2ccc(Cl)cc2S1(=O)=O (stereo not drawn) | -1.12% | -3.13% | -0.607% | 0.503% | -0.419% | 0.961% | -2.51% | -2.29% | -1.84% | 0.605%
C=C1C[C@@H]2[C@H](CC[C@]3(C)C(=O)CC[C@@H]23)[C@@]2(C)C=CC(=O)C=C12 | 2.35% | 1.24% | 3.42% | 2.01% | 0.458% | -1.58% | -0.552% | -2.53% | -2.19% | 0.875%
O=P1(N(CCCl)CCCl)NCCCO1 (stereo not drawn) | -1.28% | -0.973% | -2.34% | -0.609% | -1.32% | -0.517% | -1.67% | -2.17% | -1.97% | -0.0596%
CC(C)N(CCNC(=O)CN1CCCC1=O)C(C)C | 2.94% | 3.86% | 1.76% | 4.77% | 3.31% | 3.19% | 1.2% | -0.694% | 3.19% | 2.1%
NCC(O)c1ccc(O)cc1 (stereo not drawn) | -0.0577% | 1.17% | 0.265% | -0.182% | 2.12% | -2.95% | 22.2% | 1.19% | -3.26% | -3%
Cn1c(CCCC(=O)O)nc2cc(N(CCCl)CCCl)ccc21 | 3.01% | 2.76% | 2.34% | 11.2% | 4.99% | 3.4% | 48.6% | -0.00689% | 1.43% | -0.487%
C=CC[C@]1(O)CC[C@H]2[C@@H]3CCC4=CC(=O)CCC4=C3C=C[C@@]21C | 1.35% | 1.67% | -0.403% | 1.01% | 1.7% | 1.91% | 2.23% | 1.08% | 1.88% | 2.31%
Cc1cccc(C)c1NC(=O)CN1CCCC1=O | -3.64% | -1.99% | -0.96% | -1.24% | -0.565% | -3.14% | 6.05% | -2.89% | -1.55% | -1.38%
C[C@]12CCC(=O)C=C1C=C[C@@H]1[C@@H]2CC[C@@]2(C)[C@H]1CC[C@@]2(O)CCC(=O)O | 0.155% | -0.641% | 2.17% | 1.05% | 0.878% | -0.966% | 37.3% | -0.186% | -0.451% | -0.386%
COc1cc2c(cc1OC)[C@@]13CCN4CC5=CCO[C@H]6CC(=O)N2[C@H]1[C@H]6[C@H]5C[C@H]43 | -3.31% | 0.569% | 3.92% | 0.679% | 5.09% | -3.27% | 19.6% | 0.395% | 1.58% | 10.4%
C/C=C(\C)C(=O)N[C@@H](c1ccccc1)[C@@H](O)C(=O)O[C@H]1C[C@@]2(O)[C@@H](OC(=O)c3ccccc3)[C@@H]3[C@]4(OC(C)=O)CO[C@@H]4C[C@H](O)[C@@]3(C)C(=O)[C@H](OC(C)=O)C(=C1C)C2(C)C | 11.3% | 8.35% | 8.08% | 23.2% | 33.6% | 19.9% | 59.9% | 37% | 0.972% | 4.19%
C=CCN.ClCC1CO1 (stereo not drawn) | 0.23% | -1.75% | 1.62% | 1.51% | 2.03% | -0.039% | 0.544% | 0.558% | 1.49% | 0.672%
CC(NC(C)(C)C)C(=O)c1cccc(Cl)c1 (stereo not drawn) | -0.525% | -0.598% | -1.27% | 0.229% | 1.55% | 0.445% | -1.56% | 0.0304% | -0.145% | 0.264%
C[C@@H]1CC[C@H]2[C@@H](C)C(=O)O[C@@H]3O[C@@]4(C)CC[C@@H]1[C@]32OO4 | 3.47% | -0.962% | 4.12% | 4.81% | 4.98% | 4.39% | 14.5% | 12.8% | -4.44% | 20.5%
CC[C@@H](C(N)=O)N1CCCC1=O | 1.34% | -1.57% | 0.427% | -0.877% | -1.17% | -3.23% | -0.905% | -1.25% | -0.784% | 0.999%
CN1C2CC(O)CC1C1OC12 (stereo not drawn) | -2.42% | -0.452% | -1.33% | 0.803% | -1.67% | -0.472% | -2.89% | -1.37% | -0.226% | –
C#C[C@]1(O)CC[C@H]2[C@@H]3CCC4=CC(=O)CC[C@]4(C)[C@H]3CC[C@@]21C | 0.66% | 2.06% | 2.92% | 3.05% | 1.6% | 0.344% | 5.86% | 0.623% | 2.6% | 0.296%
CN1C(=O)COc2c(C(=O)NC3CN4CCC3CC4)cc(Cl)cc21 (stereo not drawn) | 2.11% | 3.22% | 1.36% | 3.07% | 2.32% | 3.19% | 0.849% | -0.021% | 3.53% | 1.12%
CNC1CC(N)C(O)C(OC2OC(CO)C(O)C3OC4(OC(C(N)CO)C(O)C(O)C4O)OC23)C1O (stereo not drawn) | 4.68% | 1.71% | 0.134% | 3.12% | -0.261% | 1.68% | 1.11% | 3.64% | 1.16% | -0.132%
